Measured values: ChEMBL document CHEMBL4513216, “Probing the Open Global Health Chemical Diversity Library for Multistage-Active Starting Points for Next-Generation Antimalarials” (ACS Infect Dis, 2020)
The whole screen tested about 69,000 compounds, of which about 8,600 (12%) showed an effect of 50% or more. For the sample, strong results were picked, then their nearest neighbours and some compounds at random.

Test system: Plasmodium berghei
Experiment: Screen against P. berghei liver stage (PbLuc), transformed with Luciferase, at 10uM
Type: functional, HepG2
Conditions: tested at 10 uM

Row | Compound | INHIBITION
1 | CN1CC(C(=O)NCc2cccnc2OCc2ccccc2)CC1=O (centres undefined) | 55.1%
2 | Cc1cncc(C2CCCN(Cc3ccncc3)C2)n1 (centres undefined) | 60.4%
3 | Cc1cc(C)c2[nH]c(C(=O)NCCN3CCNC3=O)c(C)c2c1 | -16.3%
4 | CC(C)Cc1cc(NC(=O)c2n[nH]c3ccccc23)n(C)n1 | 56.6%
5 | O=C(NCCCc1nc(=O)[nH][nH]1)c1ccc(Cl)cn1 | 67.5%
6 | COc1ccc(N2CCN(C(=O)COc3c(C)occc3=O)CC2)cc1 | -1.99%
7 | CC(C)COc1cncc(NCCc2nnc3ccccn23)n1 | 55.4%
8 | Cc1cnn(CC2CN(Cc3nc(C)c(C)o3)CCO2)c1 (centres undefined) | 11.4%
9 | CN1CC(=O)N(c2ccccc2)CC12CCN(CC1CCOCC1)C2 (centres undefined) | -11.2%
10 | O=C(C1CCCO1)N1CCC(Cn2cc(C3CCCC3)nn2)CC1 (centres undefined) | 34.2%
11 | COc1ccccc1OC1(C(=O)O)CCN(c2ncnc(C)c2C)CC1 | 55.4%
12 | Cc1ccc(CN2CCOC3(CCCN(C(=O)c4ccco4)C3)C2)s1 (centres undefined) | 28.5%
13 | Cc1cnn(C2CN(CC(O)c3ccccc3)C2)c1 (centres undefined) | 29%
14 | CC(=O)Nc1ccc(CC(=O)N2CC(S(=O)(=O)C3CCCCC3)C2)cc1 | 13.1%
15 | Cc1cccc(SC2CCN(Cc3nc(CC4CC4)no3)CC2)c1 | 11.9%
16 | CCc1nc(CN2CCCC(Nc3ncnc4ccsc34)C2)no1 (centres undefined) | 88.5%
17 | N[C@@H]1c2ccccc2C2(CCN(c3cccc(C(F)(F)F)n3)CC2)[C@H]1O | 88%
18 | Cc1n[nH]c(C2CN(CCc3cccs3)CCO2)n1 (centres undefined) | 35.3%
19 | Cc1cnn(CC2CCCN2CCCS(=O)(=O)N(C)C)c1 (centres undefined) | 2.97%
20 | CC[C@@H]1N(Cc2ccncc2)CCC[C@]12CCC(=O)N2C | 18.6%
21 | Cn1ccnc1C(NCc1ccc(Br)cc1)c1ccccc1 (centres undefined) | -32.9%
22 | O=C1NCC2(CCCN(Cc3ccc(F)cc3)C2)Oc2ccccc21 (centres undefined) | 46%
23 | Cc1cc(C(=O)N2C[C@@H]3COC[C@]3(CN(C)C)C2)c(C)o1 | 25.1%

Row | Compound | INHIBITION
24 | Cc1ccc2cc(C(=O)N3CCN(C(=O)c4ccoc4)CC3)[nH]c2c1 | 24.8%
25 | Cc1nnc([C@@H]2CC[C@@H]3[C@@H](CCN3CC3CCOCC3)O2)o1 | -13.7%
26 | COc1ccc2c(c1)OCC(CNC(=O)c1cc[nH]c1C)C2 (centres undefined) | -3.83%
27 | O=C(O)c1ccccc1CN1CCCC(Cc2ccn[nH]2)C1 (centres undefined) | 7.721%
28 | CN1C(=O)CC2(CCN(S(=O)(=O)C3CC3)CC2)c2ccccc21 | 55.6%
29 | COc1cccc(CN2CCCCC2c2n[nH]cc2-c2cc(C)no2)c1 (centres undefined) | 25.8%
30 | CC(C)CN1Cc2c(C(=O)N(C)C)ncn2-c2ccccc2S1(=O)=O | 5.69%
31 | O=C(NCC1CC1)[C@H]1CC[C@@H]2[C@@H](CCN2Cc2ccoc2)O1 | 26.8%
32 | CCOc1ccccc1CC(=O)N1C[C@H](C2CC2)[C@@H](N)C1 | 2.66%
33 | CNC(=O)c1cc(C2CCCN2)n[nH]1 (centres undefined) | 31.3%
34 | c1cnc(N2CCC(OCC3CCCCO3)CC2)nc1 (centres undefined) | 31.1%
35 | Nc1cc(C(=O)NCC2CCN(CCc3ccccc3)C2)ccn1 (centres undefined) | 37.2%
36 | Cc1nc(C(=O)N(CC2CCCO2)c2ccncc2)cs1 (centres undefined) | 45.5%
37 | CCc1ccc(C2CC(=O)Nc3cc(OC)c(NS(C)(=O)=O)cc32)o1 (centres undefined) | 61.5%
38 | Cc1cnc(C(NC(=O)NCC2(CO)CC2)C2CC2)s1 (centres undefined) | 22.8%
39 | c1cnc(N2CCCC3(COCCN(c4nncs4)C3)C2)cn1 (centres undefined) | 17.5%
40 | CCNC(=O)NC(c1ccc(C)cc1)c1cccc(S(C)(=O)=O)c1 (centres undefined) | 31.7%
41 | CCCNC(=O)c1cc2c(s1)CCN2C(=O)c1ccccc1 | -27%
42 | CCn1nc(C)c(CNC(=O)c2cn(CCC3CCCCN3)nn2)c1C (centres undefined) | -25%
43 | O=C(Nc1ccccc1CCO)c1cccc(CN2CC[C@H](O)C2)c1 | 23.9%
44 | CCc1cc(-c2ccnc3c2ccn3C)nc(N2CCOCC2)n1 | 51.5%
45 | O=C(NCCC(=O)N1CCCc2ccccc21)c1c(O)cc(F)cc1F | 73.9%
46 | CCc1nc(CCn2ccc3nc(OC)c(C#N)cc3c2=O)no1 | 32.3%

Row | Compound | INHIBITION
47 | CCN1C(=O)C(C)(C)c2cc(NC(=O)c3ccn(CC)n3)ccc21 | -42.9%
48 | CCNc1cc2c(nn1)CCN(C(=O)c1ccnc(-n3ccnc3)c1)C2 | 54.15%
49 | COCc1ncc(CN2CC[C@@](O)(COC)C(C)(C)C2)cn1 | 31%
50 | COCCNC(=O)c1ccnn1-c1ccc2ccccn12 | 39.3%
51 | Cc1nc(-c2ccncc2)ncc1C(C)NC(=O)CN1CCCCC1 (centres undefined) | 35.8%
52 | O=C(NC1CC1)[C@H]1C[C@H]2OCC[C@H]2N(CC2CCOCC2)C1 | 25.4%
53 | NCC(CO)Cc1cccc(OC(F)(F)F)c1 (centres undefined) | -14.5%
54 | CCN1CC2(CCCCN2C(=O)c2ccsc2)CC1=O (centres undefined) | -8.51%
55 | O=C(O)c1cc(S(=O)(=O)Nc2ccccc2)cc2c1OCCO2 | 31.8%
56 | COc1ncccc1C(=O)N1CCCC(n2ccnc2)C1 (centres undefined) | -5%
57 | CCN(CC)S(=O)(=O)c1cc(Br)ccc1OC | -32.9%
58 | COc1ccc2c(c1)CC(C1CCOCC1)N(C(=O)c1ccn(C)n1)C2 (centres undefined) | 2.45%
59 | CCC1(CO)CCCN(C(=O)c2cc(COc3cccc(F)c3)[nH]n2)C1 (centres undefined) | 20.9%
60 | O=C(O)C1CN(Cc2cccc(-c3ccccn3)c2)CCO1 (centres undefined) | -1.45%
61 | Cc1ncc(CC(=O)N2CCC3(CCC(=O)N(C4CC4)C3)CC2)c(=O)[nH]1 | 50.8%
62 | Cc1nc(CN2CCN(CC3CCOC3)Cc3cccnc32)cs1 (centres undefined) | 41%
63 | CCCn1nc(C(=O)NC2(c3ccc(Cl)cc3)CCCC2)ccc1=O | -51.3%
64 | Cc1cc(NC2CCN(c3ccccc3)C2)n2ncnc2n1 (centres undefined) | 4.94%
65 | COc1ccc(C(=O)N2C[C@@H](C)[C@@](C)(O)C2)cc1N1CCOCC1 | -4.92%
66 | C=C(C)CN1CCC(NC(=O)NCCc2ccccc2OC)CC1 | 94.1%
67 | O=c1c(S(=O)(=O)N2CCCC2)cccn1Cc1ccccc1Cl | 29.6%
68 | CCOCC(=O)N1CCCn2c(CN3CCCCC3)nnc2C1 | -1.15%
69 | O=C([C@H]1CCCO1)N1CCN(CCn2cccn2)c2ncccc2C1 | 30.3%
